Test [1] in a line: small molecules captured by biotinylated probe aFSTL3 – biochemical, small-molecule microarray, fluorescence 635/667, stem cell growth factor project, primary screen (AID 1064).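 Also: measures binding of the biotinylated anti-FSTL3 antibody to printed compounds.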 As to conditions: higher = more signal.
Test [2] is described as follows: binders from COS7 lysate, DM2A8 probe, primary screen, torsin A project, cell lysate, small-molecule microarray, fluorescence 635/667 (AID 1065). As to conditions: higher = more signal, COS7 lysate expressing mutant human TOR1A.
Test [3] is described as follows: small molecules captured by biotinylated probe aFGF2 – biochemical, small-molecule microarray, fluorescence 635/667, stem cell growth factor project, primary screen (AID 1067).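 Also: measures binding of biotinylated aFGF2 protein to printed compounds on slides; z-score merges feature fluorescence and signal-to-noise across triplicate slides.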 The note with it: higher = more signal.
Test [4] in a line: small molecules captured by biotinylated probe aFGF10 – biochemical, small-molecule microarray, fluorescence 635/667, stem cell growth factor project, primary screen (AID 1071).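 Also: score merges 667 nm spot intensity and signal to noise from triplicate slides.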 As to conditions: higher = more signal.
Test [5] concerns the target Neurogenic locus notch homolog protein 2 (Homo sapiens) (UniProt Q04721). In words: small molecules binding Notch2 protein – biochemical, small-molecule microarray, 635 nm fluorescence, stem cell growth factors, primary screen (AID 1073). The note with it: higher = more signal.
Test [6] deals with Pro-neuregulin-1, membrane-bound isoform (Homo sapiens) (UniProt Q02297). In words: small molecules binding neuregulin-1 protein – biochemical, small-molecule microarray, fluorescence 635/667, psychiatric disease protein project, primary screen (AID 1075).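 Also: score combines 667 nm spot fluorescence with signal to noise.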 As to conditions: NRG1 binding, 635 nm fluorescence, higher = more signal.
Chain of Pro-neuregulin-1, membrane-bound isoform (Homo sapiens) (Q02297 whole entry, looked up, the tested form may be a part, canonical isoform): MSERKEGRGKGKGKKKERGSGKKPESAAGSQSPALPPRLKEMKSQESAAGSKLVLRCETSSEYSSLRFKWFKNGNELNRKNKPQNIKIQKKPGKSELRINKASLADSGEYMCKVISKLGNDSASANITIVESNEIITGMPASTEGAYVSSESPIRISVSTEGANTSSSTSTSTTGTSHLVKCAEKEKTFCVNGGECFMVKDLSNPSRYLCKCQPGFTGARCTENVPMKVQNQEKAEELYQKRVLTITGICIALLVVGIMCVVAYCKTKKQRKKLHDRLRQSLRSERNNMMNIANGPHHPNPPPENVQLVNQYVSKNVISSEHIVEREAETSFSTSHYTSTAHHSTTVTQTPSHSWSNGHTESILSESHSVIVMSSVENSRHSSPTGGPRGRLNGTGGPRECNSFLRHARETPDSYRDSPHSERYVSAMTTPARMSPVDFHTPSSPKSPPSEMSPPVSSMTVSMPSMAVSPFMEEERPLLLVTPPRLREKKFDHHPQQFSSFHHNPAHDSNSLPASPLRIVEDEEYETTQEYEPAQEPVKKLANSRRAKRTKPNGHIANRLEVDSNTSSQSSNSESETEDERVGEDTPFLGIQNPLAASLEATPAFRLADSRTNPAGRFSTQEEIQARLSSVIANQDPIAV
Test [7] relates to Neuregulin-1 EGF-like domain. In words: small molecules binding NRG1 EGF domain – biochemical, small-molecule microarray, 635 nm fluorescence, primary screen (AID 1081).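 Also: binding of the protein to compounds printed on small-molecule microarray slides.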 The note with it: higher = more signal.
A short description of test [8]: FRG1 expression reporter modulators in myotubes – cell-based, C2C12 myotubes, firefly/Renilla luciferase, luminescence, FRG1 inhibition for FSHD, primary screen (AID 1084). As to conditions: FRG1 promoter luciferase, higher = more signal, called active from +8 up or from −8 down.
The nature of test [9]: small molecules captured by biotinylated probe aFST – biochemical, small-molecule microarray, fluorescence 635/667, stem cell growth factor project, primary screen (AID 1086).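 Also: score merges 667 nm fluorescence with signal-to-noise of each printed compound spot.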 The note with it: higher = more signal.
A short description of test [10]: binders of probe aHhip on microarray, primary screen, stem cell growth factor project, biochemical, small-molecule microarray, fluorescence 635/667 (AID 1087).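 Also: score merges spot fluorescence at 667nm with spot signal to noise ratio.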 The note with it: higher = more signal.
Test [11] relates to PRMT1 (protein arginine N-methyltransferase 1). In words: small molecules binding arginine methyltransferase PRMT1 – biochemical, small-molecule microarray, 635 nm fluorescence, primary screen (AID 1088).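 Also: binding of Prmt1 protein to compounds spotted on small-molecule microarray slides.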 As to conditions: higher = more signal.
The nature of test [12]: growth effects on S. cerevisiae YJM789 – YJM789 clinical isolate, OD600, 24 h, basal, primary screen (AID 1089).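 Also: growth of clinical yeast isolate S. cerevisiae YJM 789 seeded 1000 cells per well; test concentration not given here.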 As to conditions: higher = more signal, called active from +8 up or from −8 down.
The nature of test [13]: S. pombe growth modifiers, basal conditions – strain 972, OD600, 24 h, no modulator, primary screen (AID 1090).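 Also: basal condition with compound alone and no growth modifier present; test concentration not given here.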 As to conditions: S. pombe 972 growth, higher = more signal, called active from +8 up or from −8 down.
Test [14] in a line: budding yeast growth modifiers under rapamycin – strain BY4716, OD600, 96 h, primary screen (AID 1091). Also: test concentration not given here. As to conditions: S. cerevisiae BY4716 + rapamycin, higher = more signal, called active from +8 up or from −8 down.
The target of test [15] is Torsin-1A-interacting protein 2 (Homo sapiens) (UniProt Q8NFQ8). In words: small molecules binding lysate-expressed LULL1 – cell lysate, human LULL1 lysate, 635/667 nm fluorescence, primary screen (AID 1092).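 Also: score merges per-feature 667 nm fluorescence with signal-to-noise.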 The note with it: small-molecule microarray, hLULL1 lysate binding, 635 nm fluorescence; higher = more signal.
Chain of Torsin-1A-interacting protein 2 (Homo sapiens) (Q8NFQ8 whole entry, looked up): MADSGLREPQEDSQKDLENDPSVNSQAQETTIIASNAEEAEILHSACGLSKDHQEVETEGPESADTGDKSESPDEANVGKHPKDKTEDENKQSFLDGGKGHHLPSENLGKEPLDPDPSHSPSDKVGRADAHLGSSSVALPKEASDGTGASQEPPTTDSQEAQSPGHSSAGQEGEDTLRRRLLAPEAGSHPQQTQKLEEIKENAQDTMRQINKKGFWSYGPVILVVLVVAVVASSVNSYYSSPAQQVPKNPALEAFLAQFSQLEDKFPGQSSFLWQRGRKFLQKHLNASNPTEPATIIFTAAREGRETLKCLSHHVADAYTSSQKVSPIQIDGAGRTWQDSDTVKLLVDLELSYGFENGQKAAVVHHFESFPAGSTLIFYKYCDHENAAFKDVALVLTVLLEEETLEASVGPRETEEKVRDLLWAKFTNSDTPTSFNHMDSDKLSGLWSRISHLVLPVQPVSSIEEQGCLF
Test [16] in a line: optical density change of DRC41 E. coli – strain DRC41, OD650, 24 h, E. coli filamentation project, primary screen (AID 1093).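 Also: MC1000 strain lacking acrAB efflux and sulA so SOS filamentation is blocked; test concentration not given here.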 As to conditions: E. coli DRC41 growth, higher = more signal, called active from +8 up or from −8 down.
Test [17] can be described thus: probe aLefty2 binding to arrayed compounds – biochemical, biotinylated probe, 635/667 nm fluorescence, primary screen (AID 1094).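 Also: score merges spot fluorescence near 667 nm with spot signal-to-noise ratio.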 The note with it: small-molecule microarray, higher = more signal.
The subject of test [18] is Noggin (protein binding on small-molecule microarray). As to the kind of experiment: small molecules binding Noggin protein – biochemical, 635/667 nm fluorescence, primary screen (AID 1095).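 Also: score merges 667 nm feature fluorescence with signal to noise over triplicate slides.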 The note with it: 635 nm fluorescence, higher = more signal.
In test [19] the target is Neurogenic locus notch homolog protein 3 (Homo sapiens) (UniProt Q9UM47). In words: small molecules binding NOTCH3 protein – biochemical, 635/667 nm fluorescence, primary screen (AID 1096). As to conditions: small-molecule microarray, 635 nm fluorescence, higher = more signal.
A short description of test [20]: probe aEGFR binding to arrayed compounds – biochemical, biotinylated probe, 635/667 nm fluorescence, primary screen (AID 1097).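 Also: probe is a biotinylated anti-EGFR antibody binding compounds printed on slides; score combines fluorescence near 667 nm and signal to noise of each spot.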 The note with it: small-molecule microarray, higher = more signal.

The text below walks through data of PubChem BioAssay.

The structures appear in SMILES notation. The source made the active and inactive calls.

Chain of Neurogenic locus notch homolog protein 2 (Homo sapiens) (Q04721 whole entry, looked up, canonical isoform): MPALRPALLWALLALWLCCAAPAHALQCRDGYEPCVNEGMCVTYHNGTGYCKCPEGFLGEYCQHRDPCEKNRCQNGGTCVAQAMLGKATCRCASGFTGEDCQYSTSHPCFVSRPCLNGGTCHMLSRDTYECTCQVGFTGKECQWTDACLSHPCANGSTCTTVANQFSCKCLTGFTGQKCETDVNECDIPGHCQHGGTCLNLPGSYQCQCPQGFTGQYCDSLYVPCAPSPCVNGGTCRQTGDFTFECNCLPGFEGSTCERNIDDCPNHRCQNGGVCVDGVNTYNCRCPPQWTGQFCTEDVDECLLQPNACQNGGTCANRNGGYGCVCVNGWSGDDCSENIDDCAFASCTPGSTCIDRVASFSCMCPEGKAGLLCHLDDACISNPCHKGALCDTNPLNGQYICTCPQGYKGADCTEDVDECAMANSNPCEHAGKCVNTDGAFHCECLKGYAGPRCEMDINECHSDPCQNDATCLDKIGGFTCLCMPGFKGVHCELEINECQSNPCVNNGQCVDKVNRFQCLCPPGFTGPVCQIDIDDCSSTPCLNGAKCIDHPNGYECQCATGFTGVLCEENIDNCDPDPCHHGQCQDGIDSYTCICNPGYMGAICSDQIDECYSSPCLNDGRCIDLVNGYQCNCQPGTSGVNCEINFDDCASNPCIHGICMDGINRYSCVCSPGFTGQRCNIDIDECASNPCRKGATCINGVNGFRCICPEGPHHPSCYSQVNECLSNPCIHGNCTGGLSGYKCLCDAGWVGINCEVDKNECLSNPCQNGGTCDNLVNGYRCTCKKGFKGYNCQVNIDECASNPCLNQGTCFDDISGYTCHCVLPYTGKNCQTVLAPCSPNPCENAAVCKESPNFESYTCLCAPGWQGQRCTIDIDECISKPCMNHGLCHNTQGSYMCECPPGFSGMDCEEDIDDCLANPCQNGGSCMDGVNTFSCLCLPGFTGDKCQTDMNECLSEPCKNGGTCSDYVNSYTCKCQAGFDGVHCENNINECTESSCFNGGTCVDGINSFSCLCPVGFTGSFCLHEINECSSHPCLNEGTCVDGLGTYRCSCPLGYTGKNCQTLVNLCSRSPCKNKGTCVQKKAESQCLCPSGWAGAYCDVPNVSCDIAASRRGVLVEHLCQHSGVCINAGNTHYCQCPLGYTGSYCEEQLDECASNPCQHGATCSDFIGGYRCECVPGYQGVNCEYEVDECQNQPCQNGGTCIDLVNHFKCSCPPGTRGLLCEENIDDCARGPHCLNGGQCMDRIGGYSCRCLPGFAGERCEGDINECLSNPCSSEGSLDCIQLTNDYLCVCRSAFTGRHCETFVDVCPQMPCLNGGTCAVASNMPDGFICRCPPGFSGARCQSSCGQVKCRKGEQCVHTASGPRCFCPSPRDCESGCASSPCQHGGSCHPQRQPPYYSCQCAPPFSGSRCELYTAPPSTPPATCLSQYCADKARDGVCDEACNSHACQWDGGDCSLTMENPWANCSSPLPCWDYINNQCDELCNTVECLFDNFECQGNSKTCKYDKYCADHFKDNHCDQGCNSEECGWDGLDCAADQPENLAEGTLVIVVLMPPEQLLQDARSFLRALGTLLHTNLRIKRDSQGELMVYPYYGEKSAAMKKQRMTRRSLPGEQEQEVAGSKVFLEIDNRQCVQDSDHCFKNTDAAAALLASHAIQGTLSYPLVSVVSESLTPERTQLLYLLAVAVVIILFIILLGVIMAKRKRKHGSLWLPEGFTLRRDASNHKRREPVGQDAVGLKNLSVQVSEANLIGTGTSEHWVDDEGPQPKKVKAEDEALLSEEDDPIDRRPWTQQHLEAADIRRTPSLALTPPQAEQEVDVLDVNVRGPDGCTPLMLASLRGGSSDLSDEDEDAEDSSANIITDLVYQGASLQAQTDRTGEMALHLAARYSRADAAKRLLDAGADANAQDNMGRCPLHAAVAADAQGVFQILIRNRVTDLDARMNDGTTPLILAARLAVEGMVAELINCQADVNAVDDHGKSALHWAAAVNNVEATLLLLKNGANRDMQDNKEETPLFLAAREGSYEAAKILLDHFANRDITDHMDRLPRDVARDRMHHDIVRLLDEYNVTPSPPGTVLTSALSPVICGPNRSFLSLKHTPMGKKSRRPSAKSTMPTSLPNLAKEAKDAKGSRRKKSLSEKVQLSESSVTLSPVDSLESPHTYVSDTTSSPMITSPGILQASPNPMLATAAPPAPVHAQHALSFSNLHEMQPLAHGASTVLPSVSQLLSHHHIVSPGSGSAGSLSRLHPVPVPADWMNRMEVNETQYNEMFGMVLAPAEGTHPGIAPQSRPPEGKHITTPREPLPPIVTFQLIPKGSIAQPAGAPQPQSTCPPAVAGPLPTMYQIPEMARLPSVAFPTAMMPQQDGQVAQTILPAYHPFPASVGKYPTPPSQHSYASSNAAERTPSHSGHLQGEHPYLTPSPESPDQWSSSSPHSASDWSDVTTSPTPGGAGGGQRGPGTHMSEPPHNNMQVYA

Consider `O=C1O[C@@H](c2ccccc2)[C@@H](c2ccccc2)N2[C@@H](c3ccc(O)cc3)[C@]3(C(=O)Nc4ccc(C#CCCO)cc43)[C@@H](C(=O)O)[C@H]12`, for which the composite z-score in test [1] came out at 3.16; in test [2], 0.489; in test [3], 0.548; in test [4], 0.306; in test [5], 0.725; in test [6] it was 1.91. In addition, the composite z-score in test [7] is 1.07; in test [9] it was 2.44; in test [10], 1.69; in [11], 1.57; in test [15], 2.79; in test [17], 1.55. In addition, the results for the composite z-score in test [18], in [19] and in test [20] were -0.222, 0.314 and 1.07, respectively. For the same molecule, the z-score in test [8] was -0.55 (inactive); in test [12] it was 0.414 (inactive); in [13] it was -0.571 (inactive); in [14], -0.265 (inactive); in [16], 0.7 (inactive).

In the case of `COCCOC(=O)N1C(=O)[C@@]2(c3cc(C#CCC(C(=O)OC)C(=O)OC)ccc31)[C@H](c1ccccc1OCCO)N1[C@H](c3ccccc3)[C@H](c3ccccc3)OC(=O)[C@H]1[C@@H]2C(=O)Nc1nc2ccccc2s1`, the composite z-score in test [1] is -0.144; in test [2] it was 1.2; in [3] it was -0.0335; in [4], 1.19; in [5], 1.2; in test [6] it was 1.37. Also, the composite z-score was determined as 1.06 in test [7]; 0.417 in [9]; 0.417 in test [10]; 1.5 in [11]; 2.22 in test [15]; 0.0416 in [17]. Further, the composite z-score in test [18] was found to be 1.05; in test [19], 1.05; in test [20], 0.0632. Besides, the z-score in [8] is 0.0053 (inactive); in test [12] it was -1.03 (inactive); in [13] it was -0.573 (inactive); in [14], 1.95 (inactive); in test [16], 4.28 (inactive).

Regarding `COCCOC(=O)N1C(=O)[C@@]2(c3ccccc31)[C@H](C(=O)N1CCCCCCC1)[C@H]1C(=O)O[C@H](c3ccccc3)[C@H](c3ccccc3)N1[C@@H]2c1ccccc1OCCO`, the composite z-score came to 3.82 in test [1]; 1.77 in test [2]; 0.679 in test [3]; 0.684 in [4]; 1.3 in test [5]; 1.84 in test [6]. Further, the composite z-score in test [7] worked out at 1.38; in test [9], 3.36; in test [10], 3.52; in [11], 1.53; in test [15] it was 3.61; in test [17] it was 1.67. Further, the composite z-score in test [18] amounted to 0.785; in test [19] it was 1.06; in [20] it was 1.03. Further, the z-score in test [8] is -0.91 (inactive); in [12] it was 0.749 (inactive); in test [13], 0.238 (inactive); in [14], 5.75 (inactive); in test [16], -0.737 (inactive).

With `O[C@@H](Cc1ccccc1)[C@@H](/C=C/c1ccccc1)NCc1ccccc1Br`, the composite z-score in test [1] was 0.686; in test [2], -1.36; in test [3], -0.176; in [4], -1.09; in test [5] it was -1.31; in test [6], -0.803. Besides, the composite z-score in test [7] was -0.639; in test [9], -0.579; in test [10], -0.475; in test [11] it was -0.995; in test [15] it was -0.557; in [17] it was 0.0372. Also, the composite z-score in test [18] is -1.34; in test [19], -0.707; in [20] it was -0.348. In addition, the z-score in test [8] was -0.926 (inactive); in test [12] it was 0.0419 (inactive); in [13], -11.4 (active); in test [14] it was -1.54 (inactive); in test [16], 0.908 (inactive).

In the case of `CCOC(=O)C[C@H]1[C@H](OC(=O)c2cc3ccccc3oc2=O)[C@@H](NC(=O)c2ccc3ccccc3c2)c2cc(OCCCO)ccc2N1C(=O)c1ccccc1`, the composite z-score was -0.444 in [1]; -0.183 in [2]; 0.0087 in test [3]; 0.973 in test [4]; 0.525 in [5]; -0.0064 in [6]. Moreover, the composite z-score is 1.13 in test [7]; 0.623 in [9]; -0.0994 in [10]; 1.13 in [11]; 1.6 in test [15]; -0.139 in test [17]. Further, the results for the composite z-score in [18], in [19] and in test [20] were 0.798, 0.983 and -0.0829, respectively. For the same molecule, the z-score in test [8] was 0.0705 (inactive); in [12] it was -0.087 (inactive); in test [13] it was -1.05 (inactive); in test [14] it was 0.41 (inactive); in [16] it was 1.06 (inactive).
